Measured values taken from PubChem BioAssay (NCATS).
Records with an inconclusive call do not appear. A call without a number means that no potency is given here. Values without a mark were called inactive. Active and inactive are the calls of the source. Calls follow the shape of the dose curve; as a rule, active = well fitted curve in the direction sought with a large enough effect; inconclusive = small, poorly fitted or top-dose-only effect, or another doubt; inactive = no such curve, though single readings can be large; an effect the other way counts as inactive or inconclusive.

How the values were obtained:
[1] = biological target: Aldehyde dehydrogenase, mitochondrial (Homo sapiens) (UniProt P05091); assay: qHTS for Inhibitors of the Aldehyde Dehydrogenase Family (ALDH2) Primary screen (AID 2061308); also: nearly all actives have a fitted effect of over 55% in size
[2] = biological target: Retinaldehyde dehydrogenase 3 (Homo sapiens) (UniProt P47895); assay: qHTS for Inhibitors of the Aldehyde Dehydrogenase Family (ALDH1A3) Primary screen (AID 2061315)

Structure (SMILES) | Potency [1] | Potency [2] | activity change, negative = inhibition [1] | activity change, negative = inhibition [2]
O=C(NCCc1nc2ccccc2n1CCOc1cc(F)ccc1F)C1CCCCC1 | inactive | inactive | – | –
COc1ccc(C2Nc3ccccc3C(=O)N2Cc2ccccc2OC)cc1COc1c(C)cc(NC(C)=O)cc1C (configuration not stated) | inactive | inactive | – | –
Cc1ccccc1C(C(=O)NC1CCCCC1)N(C(=O)Cn1cnc2ccccc21)c1cccc(F)c1 (configuration not stated) | inactive | inactive | – | –
NC(=O)C1CCN(c2ncc(Br)cn2)CC1 | inactive | inactive | – | –
OC1C=C2C3CN(Cc4cc5c(cc43)OCO5)C2CC1O (configuration not stated) | inactive | inactive | – | –
Cc1cc(NC(=O)Nc2nnc(-c3ccncc3)s2)ccc1F | inactive | inactive | – | –
CCNc1nc(C#N)nc2c1ncn2-c1cc(F)cc(F)c1 | inactive | inactive | – | –
O=C(N/C=C/c1ccccc1)c1cccc([S+](=O)([O-])Nc2ccccc2F)c1 | inactive | inactive | – | –
CC1OC(OC2C(O)COC(O[C@@H]3[C@@H](O)[C@@H](O)[C@H](OC4C(OC(=O)[C@]56CCC(C)(C)CC5C5=CCC7[C@@]8(C)C[C@H](O)[C@H](OC9OC(CO)C(O)C(O)C9O)[C@@](C)(CO)C8[C@H](O)C[C@@]7(C)[C@]5(C)CC6)OCC(O)C4O)O[C@H]3C)C2O)C(O)C(O)C1O (some centres not stated) | – | – | 13.1% [at 11.2 µM] | 4.77% [at 11.2 µM]
O=C(Nc1ccc(Br)c(Br)c1)Nc1nnc(-c2cccnc2)s1 | inactive | inactive | – | –
N#CN1CCC(NC(=O)c2ccc(F)cc2)CC1 | inactive | inactive | – | –
COc1ccc2nc(-c3ccc(N(C)C)cc3)sc2c1 | inactive | inactive | – | –
CCCn1c(-c2ccc(F)cc2)nc2c(NC3CCN(Cc4ccccc4)C3)nc(C)nc21 (configuration not stated) | inactive | inactive | – | –
CN1CCN(c2cc(-c3cc(O)c4ncccc4c3)ccn2)CC1 | inactive | inactive | – | –
CC(C)(C)c1ccc(-c2nc(SCCCOc3ccccc3)n3[nH]c(=O)cc3n2)cc1 | inactive | inactive | – | –
C=C1C(=O)OC2C3=C(C)C(=O)CC3C(C)CC(O)C12 (configuration not stated) | inactive | inactive | – | –
O=C1CCCC2=C1C(c1cccc(F)c1)N=C(Nc1nc3ccccc3o1)N2 (configuration not stated) | inactive | inactive | – | –
CN(C(=O)c1cccs1)c1cccnc1 | inactive | inactive | – | –

Structure (SMILES) | Potency [1] | Potency [2] | activity change, negative = inhibition [1] | activity change, negative = inhibition [2]
COc1ccc2nc(-c3ccc(C#N)cc3)sc2c1 | inactive | inactive | – | –
CCCn1c(-c2ccc(F)cc2)nc2c(NC3CC4CCC(C3)N4C)nc(C)nc21 (configuration not stated) | inactive | inactive | – | –
c1csc(CNc2ncnc3ccc(-c4ccoc4)cc23)c1 | inactive | inactive | – | –
Cc1ccnc(NC(=S)N2CCN(c3cc(C(F)(F)F)cc(C(F)(F)F)c3)CC2)c1 | inactive | inactive | – | –
Cc1ccc(OCCn2c(CCNC(=O)c3ccsc3)nc3ccccc32)cc1 | inactive | inactive | – | –
C[C@@H]1O[C@@H](O[C@H]2[C@H](O[C@H]3CC[C@@]4(C)C(CC[C@]5(C)C4CC=C4[C@@H]6CC(C)(C)CC[C@]6(C(=O)O)CC[C@]45C)[C@]3(C)CO)OC[C@H](O)[C@@H]2O)[C@H](O)[C@H](O[C@@H]2OC[C@@H](O)[C@H](O)[C@H]2O)[C@H]1O (some centres not stated) | inactive | inactive | – | –
Cc1cccc(CNc2ncnc3ccc(-c4cccc(Cl)c4)cc23)c1 | inactive | inactive | – | –
Cc1ccc(OCCn2c(CCNC(=O)/C=C/c3ccccc3Br)nc3ccccc32)cc1 | inactive | inactive | – | –
Cc1cccc(S(=O)(=O)N2CCN(S(=O)(=O)c3ccc4c(c3)OCCO4)CC2)c1 | inactive | inactive | – | –
Cc1ccc(NS(=O)(=O)c2cc3c(cc2N[C@@H](C)CO)NC(=O)CC3)cc1C | inactive | inactive | – | –
CCOC(=O)CCCC(=O)Nc1ncnc2c1C(c1ccccc1)c1c(ccc3ccccc13)O2 (configuration not stated) | inactive | inactive | – | –
CC(=O)Nc1ccc(-c2nc3ccccc3s2)cc1 | inactive | inactive | – | –
O=C(O)c1ccc(O)c2ncc(N3CCCC3)cc12 | inactive | inactive | – | –
Cc1cc(NC(=O)Nc2nnc(-c3cccnc3)s2)ccc1Br | inactive | inactive | – | –
c1cncc(CNc2ncnc3ccc(-c4cccnc4)cc23)c1 | inactive | inactive | – | –
COc1ccc(-c2nc3ccc(Cl)cc3c(=O)n2Cc2ccccc2)cc1COc1ccc(NC(C)=O)cc1 | inactive | inactive | – | –
CCN1CCCC1Cn1c(-c2ccccc2)nc2c(NCCOC)nc(C)nc21 (configuration not stated) | inactive | inactive | – | –
COc1cc(NS(=O)(=O)c2ccc(C)cc2)ccc1C(=O)Nc1nc(-c2ccccc2)cs1 | inactive | inactive | – | –
